# Results filed as inconclusive are left out. Activity calls are given as the source filed them. The call rests on the fitted dose curve; in most records, active means well fitted inhibition curve with a large enough effect; inconclusive means small, poorly fitted or top-dose-only effect; inactive means flat fitted curve, though single readings scatter.
# System: CP194
# Experiment: qHTS profiling for inhibitors of Plasmodium falciparum proliferation (AID 504749); further: nearly all actives have a fitted effect of over 60% in size;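 on activity, negative = inhibition: 0% = DMSO vehicle and full inhibition = artemisinin control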
# Conditions: P. falciparum in erythrocytes, SYBR Green DNA, 72 h; series mostly up to 28.7 µM; activity, negative = inhibition: at the top concentration
# Method in brief: (§1)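 Parasite proliferation within erythrocytes, 72 h exposure. Endpoint: SYBR Green I fluorescence after overnight lysis at room temperature. Controls: 0.29 uM artemisinin, DMSO.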
# Potency means the concentration at half of the fitted maximal effect.
row,Compound,"activity, negative = inhibition"
1,CC1OC1P(=O)(O)O (stereo not given),-3.03% (inactive)
2,C[S+](CC[C@H](N)C(=O)O)C[C@H]1O[C@@H](n2cnc3c(N)ncnc32)[C@H](O)[C@@H]1O (stereo not given in full),0.637% (inactive)
3,O=C(O)c1ccccc1Nc1cccc(C(F)(F)F)c1,4.73% (inactive)
4,O=C(O)Cc1ccc(-c2ccccc2)cc1,-0.355% [at 12.8 µM] (inactive)

# System: CP201
# Experiment: as above
# Conditions: P. falciparum in erythrocytes, SYBR Green DNA, 72 h; series mostly up to 28.7 µM; activity, negative = inhibition: at the top concentration
# Method in brief: as §1
Compound,"activity, negative = inhibition",Potency
COc1ccc(-c2cc(=S)ss2)cc1,-1.34% (inactive),–
CCCCCCCCCCCCCCCCCC(=O)O,1.52% (inactive),–
CN1CCN(c2cc3c(nn2)Oc2ccccc2N3C)CC1,1.22% (inactive),–
CN1[C@@H](CC(=O)c2ccccc2)CCC[C@H]1C[C@H](O)c1ccccc1,-7.24% (inactive),–
Clc1ccccc1-c1nc(-c2ccncc2)no1,3.63% (inactive),–
Cc1ccc(O)c(-n2nc3ccccc3n2)c1,-4.21% (inactive),–
CCCCCC[C@@H](O)C/C=C\CCCCCCCC(=O)O,0.981% (inactive),–
Cc1cc(O)c2ccccc2c1O,-12.7% (inactive),–
Nc1ccc(C(=O)O)c(O)c1,-5.25% (inactive),–
CCOc1ccc2nc(S(N)(=O)=O)sc2c1,-4.17% (inactive),–
CCCCCCCCCCCC(=O)[O][Sn]([CH2]CCC)([CH2]CCC)[O]C(=O)CCCCCCCCCCC,1.84% (inactive),–
O=C(CCN1CCN(CCO)CC1)N1c2ccccc2Sc2ccc(C(F)(F)F)cc21,-13.6% (inactive),–
O=C(O)c1cc(O)c(O)c(O)c1,-8.67% (inactive),–
Nc1cc(-c2ccncc2)c[nH]c1=O,1.09% (inactive),–
CCCCCCCCCCCCCCCC(=O)OC(C)C,-1.06% (inactive),–
O=C(O)COc1ccc(C(=O)c2cccs2)c(Cl)c1Cl,–,inactive
CCCSc1ccc2nc(NC(=O)OC)[nH]c2c1,-2.29% [at 12.8 µM] (inactive),–
COc1cc(/C=C/C(=O)N2CCN(CC(=O)N3CCCC3)CC2)cc(OC)c1OC,4.89% (inactive),–
O=c1[nH]c2ccccc2n1CCCN1CCN(C(c2ccccc2)c2ccccc2)CC1,-15.8% (inactive),–
CCCC(=O)OC[C@@H](OC(=O)CCC)[C@@H](OC(=O)CCC)[C@H](Cn1c2nc(=O)[nH]c(=O)c-2nc2cc(C)c(C)cc21)OC(=O)CCC,-4.66% (inactive),–
O=C(/C=C/c1ccccc1)NCCO,-8.24% (inactive),–
Cc1[nH]cnc1CN1CCc2c(c3ccccc3n2C)C1=O,-1.73% (inactive),–
CC1OC1P(=O)(O)O (stereo not given),2.68% (inactive),–
C[S+](CC[C@H](N)C(=O)O)C[C@H]1O[C@@H](n2cnc3c(N)ncnc32)[C@H](O)[C@@H]1O (stereo not given in full),-14.6% (inactive),–
O=C(O)c1ccccc1Nc1cccc(C(F)(F)F)c1,1.93% (inactive),–
O=C(O)Cc1ccc(-c2ccccc2)cc1,2.68% [at 12.8 µM] (inactive),–

# System: CP211
# Experiment: as above
# Conditions: P. falciparum in erythrocytes, SYBR Green DNA, 72 h; series mostly up to 28.7 µM; activity, negative = inhibition: at the top concentration
# Method in brief: as §1
Compound,"activity, negative = inhibition",Potency
COc1ccc(-c2cc(=S)ss2)cc1,-3.05% (inactive),–
CN1CCN(c2cc3c(nn2)Oc2ccccc2N3C)CC1,-1.28% (inactive),–
CC(=O)[C@]1(O)Cc2c(O)c3c(c(O)c2[C@@H](O[C@H]2C[C@H](N)[C@H](O)[C@H](C)O2)C1)C(=O)c1c(O)cccc1C3=O,–,10.7 µM (active)
CN1[C@@H](CC(=O)c2ccccc2)CCC[C@H]1C[C@H](O)c1ccccc1,-25.2% (inactive),–
Clc1ccccc1-c1nc(-c2ccncc2)no1,-4.12% (inactive),–
Cc1ccc(O)c(-n2nc3ccccc3n2)c1,-7.38% (inactive),–
CCCCCC[C@@H](O)C/C=C\CCCCCCCC(=O)O,2.83% (inactive),–
Cc1cc(O)c2ccccc2c1O,-8.74% (inactive),–
Nc1ccc(C(=O)O)c(O)c1,-9.75% (inactive),–
CCCCCCCCCCCC(=O)[O][Sn]([CH2]CCC)([CH2]CCC)[O]C(=O)CCCCCCCCCCC,1.4% (inactive),–
O=C(O)c1cc(O)c(O)c(O)c1,-18% (inactive),–
Nc1cc(-c2ccncc2)c[nH]c1=O,5.13% (inactive),–
CCCCCCCCCCCCCCCC(=O)OC(C)C,7.23% (inactive),–
O=C(O)COc1ccc(C(=O)c2cccs2)c(Cl)c1Cl,–,inactive
CCCSc1ccc2nc(NC(=O)OC)[nH]c2c1,-2.19% [at 12.8 µM] (inactive),–
O=C1CN(/N=C/c2ccc(-c3ccc([N+](=O)[O-])cc3)o2)C(=O)N1,-1.4% (inactive),–
COc1cc(/C=C/C(=O)N2CCN(CC(=O)N3CCCC3)CC2)cc(OC)c1OC,4.3% (inactive),–
CCCC(=O)OC[C@@H](OC(=O)CCC)[C@@H](OC(=O)CCC)[C@H](Cn1c2nc(=O)[nH]c(=O)c-2nc2cc(C)c(C)cc21)OC(=O)CCC,-1.18% (inactive),–
O=C(/C=C/c1ccccc1)NCCO,-9.85% (inactive),–
Cc1[nH]cnc1CN1CCc2c(c3ccccc3n2C)C1=O,-2.28% (inactive),–
CC1OC1P(=O)(O)O (stereo not given),1.06% (inactive),–
C[S+](CC[C@H](N)C(=O)O)C[C@H]1O[C@@H](n2cnc3c(N)ncnc32)[C@H](O)[C@@H]1O (stereo not given in full),6.14% (inactive),–
O=C(O)c1ccccc1Nc1cccc(C(F)(F)F)c1,6.13% (inactive),–
O=C(O)Cc1ccc(-c2ccccc2)cc1,1.06% [at 12.8 µM] (inactive),–

# System: CP215
# Experiment: as above
# Conditions: P. falciparum in erythrocytes, SYBR Green DNA, 72 h; series mostly up to 28.7 µM; activity, negative = inhibition: at the top concentration
# Method in brief: as §1
Compound,"activity, negative = inhibition",Potency
COc1ccc(-c2cc(=S)ss2)cc1,-15.4% (inactive),–
CCCCCCCCCCCCCCCCCC(=O)O,-0.102% (inactive),–
CN1CCN(c2cc3c(nn2)Oc2ccccc2N3C)CC1,-0.312% (inactive),–
CC(=O)[C@]1(O)Cc2c(O)c3c(c(O)c2[C@@H](O[C@H]2C[C@H](N)[C@H](O)[C@H](C)O2)C1)C(=O)c1c(O)cccc1C3=O,–,12 µM (active)
Clc1ccccc1-c1nc(-c2ccncc2)no1,3.71% (inactive),–
Cc1ccc(O)c(-n2nc3ccccc3n2)c1,1.35% (inactive),–
CCCCCC[C@@H](O)C/C=C\CCCCCCCC(=O)O,-9.48% (inactive),–
Cc1cc(O)c2ccccc2c1O,-1.44% (inactive),–
Nc1ccc(C(=O)O)c(O)c1,6.54% (inactive),–
CCOc1ccc2nc(S(N)(=O)=O)sc2c1,-9.44% (inactive),–
CCCCCCCCCCCC(=O)[O][Sn]([CH2]CCC)([CH2]CCC)[O]C(=O)CCCCCCCCCCC,14.6% (inactive),–
O=C(CCN1CCN(CCO)CC1)N1c2ccccc2Sc2ccc(C(F)(F)F)cc21,-7.91% (inactive),–
O=C(O)c1cc(O)c(O)c(O)c1,-24% (inactive),–
Nc1cc(-c2ccncc2)c[nH]c1=O,6.8% (inactive),–
CCCCCCCCCCCCCCCC(=O)OC(C)C,2.99% (inactive),–
O=C(O)COc1ccc(C(=O)c2cccs2)c(Cl)c1Cl,–,inactive
CCCSc1ccc2nc(NC(=O)OC)[nH]c2c1,-5.52% [at 12.8 µM] (inactive),–
COc1cc(/C=C/C(=O)N2CCN(CC(=O)N3CCCC3)CC2)cc(OC)c1OC,-0.0467% (inactive),–
CCCC(=O)OC[C@@H](OC(=O)CCC)[C@@H](OC(=O)CCC)[C@H](Cn1c2nc(=O)[nH]c(=O)c-2nc2cc(C)c(C)cc21)OC(=O)CCC,-9.49% (inactive),–
O=C(/C=C/c1ccccc1)NCCO,0.338% (inactive),–
COc1cc(/C=C/C(=O)CC(=O)/C=C/c2ccc(O)c(OC)c2)ccc1O,–,16.9 µM (active)
Cc1[nH]cnc1CN1CCc2c(c3ccccc3n2C)C1=O,0.808% (inactive),–
CC1OC1P(=O)(O)O (stereo not given),-0.568% (inactive),–
C[S+](CC[C@H](N)C(=O)O)C[C@H]1O[C@@H](n2cnc3c(N)ncnc32)[C@H](O)[C@@H]1O (stereo not given in full),2.05% (inactive),–
O=C(O)c1ccccc1Nc1cccc(C(F)(F)F)c1,0.812% (inactive),–
O=C(O)Cc1ccc(-c2ccccc2)cc1,3.29% [at 12.8 µM] (inactive),–
